A selection: hits, their analogues and other compounds. The true share with any hit is near 3.1%.
ELG1 repair inh – qHTS screen for small molecules that inhibit ELG1-dependent DNA repair in human embryonic kidney (HEK293T) cells expressing luciferase-tagged ELG1; HEK293T ELG1-luciferase reporter, luminescence, 16 h; DNA damage induced by 5-fluorouridine; Potency, µM (series often up to 46.1 µM), without a hit: top-dose activity change, negative = inhibition, usual class: inhibitors; 330,000 tested, 2.3% active; note: potency is the fitted concentration of half-maximal effect; % is set by controls: 0 for no effect and ±100 for the full control effect; nearly all actives have a fitted effect of over 55% in size
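Reporter activity after DNA damage by 5-fluorouridine is monitored. Compound-treated cells incubate 16 hr at 37 °C, then ONE-Glo is added for 30 min before luminescence reading.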
IL-2 act – qHTS of IL-2 Activators; IL-2 activation reporter assay, cell-based qHTS; stimulated with anti-CD3/CD4/CD28 beads; in transgenic mouse T cells; activation, % (series mostly up to about 46 µM); 360,000 tested, 0.065% active; in the data active = activation above about 50%; inconclusive = mostly about 30% to 49%; note: 0% is about no effect
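Readout: EGFP and DsRed signals by fluorescent plate cytometry. Unstimulated transgenic mouse T cells received compound 60 min before antibody-bead stimulation, then incubated 18 h at 37 degrees C.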
BRCA1 expr act – qHTS Assay to Identify Small Molecule Activators of BRCA1 Expression; MCF7-BRCA1-FFLuc reporter, luminescence, 48 h; response scale: scaled: vehicle 0%, 10 µM genistein 100%; Potency, µM (titrated, usually from 46.1 µM), for the others: at the highest dose activation, actives largely listed as activators; 380,000 tested, 1.1% active; note: potency is the fitted concentration of half-maximal effect; nearly all actives have a fitted effect of over 80% in size
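Luminescence from a BRCA1-driven firefly luciferase in MCF7 cells was the read-out, taken 15 min after substrate addition following 48 h compound exposure at 37 °C. Data were normalized to a 10 microM genistein control and DMSO vehicle.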
Nrf2 activator – qHTS of Nrf2 Activators | 410,000 tested, 0.31% active | AID 624171, 2012 | AREc32 ARE-luciferase reporter (MCF7-derived line), luminescence, 24 h | Potency, µM (doses to about 46.1 µM), for inactives: at the top dose activation, hits mostly activators; note: potency is the fitted concentration of half-maximal effect; % of control where 0% means no effect; nearly all actives have a fitted effect of over 65% in size
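Each well held 1000 AREc32 cells, which were incubated with compound for 24 hr at 37 deg C after overnight attachment, and ARE reporter activity was quantified by firefly luciferase luminescence.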
* = called active by the depositor; ? = inconclusive; . = not tested or not shown; [ ] = another dose, or the depositor's remark. Unless noted, calls come from the whole dose curve; as a rule, active = well fitted curve in the direction sought with a large enough effect; inconclusive = small, poorly fitted or top-dose-only effect, or another doubt; inactive = no such curve, though single readings can be large; an effect the other way counts as inactive or inconclusive.

SMILES | ELG1 repair inh | IL-2 act | BRCA1 expr act | Nrf2 activator
COc1ccccc1N(CC(=O)Nc1ccc(Cc2ccncc2)cc1)S(=O)(=O)c1ccccc1 | 18.3µM* | -3.1 | -43.7% | 1.0%
CCCCOc1ccc(Cn2c(=O)oc3ccc(C)cc32)cc1 | . | . | -6.3% | 0.4%
O=C(c1cc(-c2ccccc2)nc2ccccc12)N1CCCc2ccccc21 | 18.4µM* | 0.1 | -23.3% | 7.2%
CC(=O)Nc1ccc(NC(=O)c2ccc(OCc3c(C)noc3C)cc2)cc1 | 0.0% | -0.3 | -15.7% | -0.4%
Fc1ccc(-c2nnc3ccc(N4CCc5ccccc5C4)nn23)cc1 | 18.4µM* | -4.4 | -24.1% | 5.0%
O=C1N[C@@H](c2ccccc2)COC(=O)[C@@H](Cc2ccc(F)cc2)CC/C=C/C[C@@H]1CC(=O)N(CCO)Cc1ccccc1 | 25.9µM* | -0.9 | -43.7% | 0.7%
O=c1[nH]c(/C=C/c2ccccc2[N+](=O)[O-])nc2ccccc12 | ? | -0.4 | -35.4% | 1.26µM*
COc1ccc(CCNC(=O)c2cc(-c3ccc(C)c(C)c3)nc3ccccc23)cc1OC | . | . | . | 4.6%
COc1cc2nc(C3CCC3)nc(N3CCN(c4ccccn4)CC3)c2cc1OC | 10.3µM* | 4.1 | -8.9% | 0.6%
O=C(Nc1ccc([N+](=O)[O-])cc1)C(Cc1ccccc1)N1C(=O)c2cccc3cccc(c23)C1=O (configuration not stated) | 5.6% | 159.6* | ? | 3.4%[9.22 µM]
COc1cc(C(C(=O)NC2CCCCC2)N(Cc2cccs2)C(=O)Cc2c[nH]c3ccccc23)cc(OC)c1OC (configuration not stated) | 14.6µM* | -0.1 | -52.4% | 0.3%
Cc1c(C(=O)Nc2nccs2)oc2ccc(F)cc12 | ? | 0.6 | 0.1% | 9.1%
COc1cccc(CNC(=O)c2cc3c(s2)-c2c(C)cccc2OC3)c1 | . | . | . | 0.6%
Cn1c(N)c(C(C[N+](=O)[O-])c2c(F)cccc2Cl)c(=O)n(C)c1=O (configuration not stated) | ? | -3.2 | -22.7% | 15.8µM*
COc1cc(NC(=S)Nc2ccc3c(c2)OCCO3)cc(OC)c1OC | ? | -2.5 | 58.4% | 0.2%
c1ccn2c(c1)nc1c2nc2ccccn21 | ? | -0.5 | ? | 20.3%
COc1ccc(Oc2c(C=O)c3ccccc3n2C)cc1 | -11.2% | -0.2 | -0.2% | 1.8%
NC(=O)c1c(NC(=O)c2ccc([N+](=O)[O-])o2)sc2c1CCCC2 | -6.9% | 1.0 | -75.5% | 3.98µM*
CCN(CC)c1ncnc2c1cnn2-c1cc(Cl)ccc1C | . | . | . | 6.1%
Cc1cccc2cc(CN(Cc3ccco3)C(=O)NC3CCCCC3)c(=O)[nH]c12 | 7.31µM* | -2.7 | -23.3% | 0.2%
CCC(C)NC(=O)CSc1nc2cc3c(cc2c(=O)n1CCCCCC(=O)NCc1ccc(OC)cc1)OCO3 (configuration not stated) | . | . | . | -0.6%
CCc1ccc(-n2nc(CO)c(C(=O)NC(C)c3ccc(Cl)cc3)n2)cc1 (configuration not stated) | . | . | . | 2.4%
CCC(=O)Nc1nc2cc(OC)ccc2s1 | ? | -2.3 | ? | 0.0%
Cc1ccc(Cl)cc1NS(=O)(=O)c1ccc(N2CCCCS2(=O)=O)cc1 | . | . | . | 2.2%
Cc1ccc(-c2nnc(NC(=O)c3ccco3)o2)c(C)c1 | ? | 2.0 | 4.4% | 8.2%
SMILES | ELG1 repair inh | IL-2 act | BRCA1 expr act | Nrf2 activator
O=C(CCc1ccccc1)NNC(=O)c1ccccc1Cl | 6.1% | -3.7 | -22.6% | -0.7%
COc1cc(C)ccc1OCc1cc(C(=O)N(C)CCCN2CCOCC2)no1 | ? | -0.2 | 7.94µM* | 0.8%
Cc1ccc(-c2[nH]ncc2CNCc2ccc(CN(C)C)cc2)cc1 | . | . | 0.0% | .
Cn1c(C(=O)NC2CCCCC2)cc2sccc21 | ? | -1.0 | 5.62µM* | 0.6%
COc1ccc(OCc2cc(C(=O)N(C)Cc3cc(C)no3)no2)c(Cl)c1 | ? | -0.4 | 3.98µM* | 0.7%
CCOc1ccc2oc(C(=O)N(Cc3nnc(-c4ccccc4Cl)o3)C3CC3)c(C)c2c1 | 9.2µM* | -6.0 | -32.3% | 0.2%
COc1ccc2nc3c(cc2c1)c(NC(=O)c1cccs1)nn3CC(C)C | ? | 0.4 | -6.4% | 8.1%
CCC(C)NC(=S)Nc1ccc2nc(N3CCOCC3)cc(C)c2c1 (configuration not stated) | -27.6% | -0.3 | -2.5% | 4.7%
C=C(C)COc1ccc(-c2[nH]ncc2-c2ccc(OC)cc2)c(O)c1 | ? | -0.7 | 0.9% | -0.5%
COc1ccc(Nc2ncnc3scc(-c4ccc(F)cc4)c23)cc1 | . | . | . | 1.0%
CCOCCCNC(=O)Cn1ncc2c([nH]c3ccccc32)c1=O | . | . | . | 0.1%
CCCNC(=O)c1ccccc1NC(=O)COc1cccc2c1OC(C)(C)C2 | 14.6µM* | -0.3 | -16.8% | 2.1%
Cc1cc(CN(C)C(=O)c2cc(COc3ccc(F)cc3Cl)on2)n[nH]1 | ? | -2.9 | 7.94µM* | 3.2%
CC(=O)c1cccc(NC(=O)Nc2cnn(Cc3ccc(Cl)cc3Cl)c2)c1 | 25.9µM* | -2.3 | -9.6% | 0.8%
CC(=O)Nc1cnc(-c2cc(C)c(O)c(C)c2)cn1 | . | -0.3 | 8.91µM* | 7.5%
O=C(Nc1ccc(F)cc1)N1CCN(c2ccc3nnc(-c4ccc(F)cc4)n3n2)CC1 | 7.31µM* | -4.0 | -32.2% | -0.4%
CSc1ccc(/C=c2\s/c(=C\C(=O)C(C)(C)C)n(CC(=O)NCCC3=CCCCC3)c2=O)cc1 | -23.5% | 11.9 | 3.7% | -0.1%
Cc1cc[n+](C(C)C(=O)c2ccc(-c3ccccc3)cc2)cc1 (configuration not stated) | 2.06µM* | -0.5 | 0.0% | 5.2%
COc1ccc(-c2cc(C(F)(F)F)n3nc(C(=O)N(C)Cc4ccccc4)cc3n2)cc1OC | 20.6µM* | -3.5 | 2.7% | -1.8%
Cc1cc(=O)oc2cc(NC(=O)C(C)Oc3ccc(F)cc3)ccc12 (configuration not stated) | -4.5% | 0.9 | 13.2% | -0.2%
COc1ccc(-c2nc3c4ccccc4[nH]c(=O)n3n2)cc1 | . | -1.7 | 53.6% | 3.6%
Cc1ccc(S(=O)(=O)N2CCN(c3nc(C)nc4sc(C)c(C)c34)CC2)cc1 | 3.4% | . | . | .
Oc1ccc(NCc2ccccc2OCc2ccc(Cl)cc2)cc1 | . | . | . | 10.7%
CN(C)/C=C1\SC(=S)N(c2ccc(Br)cc2)C1=O | ? | -3.2 | 10µM* | 6.3%
COC(=O)c1ccc(COC(=O)c2ccc(SC)cc2OC)cc1 | ? | -0.9 | 8.91µM* | 0.0%
CC1=C(C(=O)Nc2ccccc2)C(c2cccc(O)c2)n2nc(-c3ccccc3Cl)nc2N1 (configuration not stated) | . | . | . | 10.6%
O=S(=O)(c1ccccc1)n1ccc(-c2cnc(-c3ccccc3)s2)n1 | ? | 1.9 | 7.94µM* | 3.6%
NC(Cc1ccc(C(F)(F)F)cc1)c1csc(Nc2ccc(S(N)(=O)=O)cc2)n1 (configuration not stated) | . | -0.5 | -44.6% | 11.8%
CN(C(=O)/C=C/c1ccc2c(c1)OCO2)c1ccccc1 | ? | 1.3 | 3.16µM* | 5.7%

Source: PubChem BioAssay (National Center for Advancing Translational Sciences (NCATS))
